Bioassay records: PubChem BioAssay, several laboratories
NOD2 RIPK2 PPI: NOD2-RIPK2 protein interaction inhibition | actives 0.38% (n = 360,000) | O43353 | inhibition, % at 4.98 µM | CHO BLA complementation NOD2-RIPK2, CCF4 ratio; in the data active means inhibition above about 21%
m5-HT2A agonist: activates the mouse 5-HT2A serotonin receptor. P35363. AID 624169. activation, % at 7.6 µM. CHO-K1 mHTR2A beta-arrestin complementation, luminescence; percent of 30 µM serotonin response. actives 0.66% (n = 360,000);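 active means activation above a run cutoff, the mean activation of all tested compounds plus 3 SD, cut at about 14% in these data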
LANA-H2A inh: blocks KSHV LANA binding to histone H2A/H2B | Q9QR71 | cell-free LANA-H2A/H2B peptide, fluorescence polarization | inhibition, % (no concentration beside the values) | actives 0.6% (n = 320,000) | AID 2629; in the data active means inhibition mostly above about 10%, no sharp cut-off; inactive means mostly below about 6.7%
Rtt109 Vps75: blocks Candida albicans Rtt109/Vps75 acetyltransferase activity | purified Rtt109/Vps75, ThioGlo CoA-SH fluorescence, 4 h | AID 540336 | Q5AAJ8 | inhibition, % at 34.9 µM | actives 0.16% (n = 330,000);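 active means inhibition of at least 50% in every replicate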
TLR4-MyD88 BLA: inhibitors of human TLR4-MyD88 binding; inhibition, % at 8.4 µM; O00206+Q99836; HeLa CL3-4 TLR4/MyD88 BLA complementation, FRET ratio; actives 0.18% (n = 200,000); in the data active means inhibition above about 25%
Target sequence (O00206 whole entry, looked up): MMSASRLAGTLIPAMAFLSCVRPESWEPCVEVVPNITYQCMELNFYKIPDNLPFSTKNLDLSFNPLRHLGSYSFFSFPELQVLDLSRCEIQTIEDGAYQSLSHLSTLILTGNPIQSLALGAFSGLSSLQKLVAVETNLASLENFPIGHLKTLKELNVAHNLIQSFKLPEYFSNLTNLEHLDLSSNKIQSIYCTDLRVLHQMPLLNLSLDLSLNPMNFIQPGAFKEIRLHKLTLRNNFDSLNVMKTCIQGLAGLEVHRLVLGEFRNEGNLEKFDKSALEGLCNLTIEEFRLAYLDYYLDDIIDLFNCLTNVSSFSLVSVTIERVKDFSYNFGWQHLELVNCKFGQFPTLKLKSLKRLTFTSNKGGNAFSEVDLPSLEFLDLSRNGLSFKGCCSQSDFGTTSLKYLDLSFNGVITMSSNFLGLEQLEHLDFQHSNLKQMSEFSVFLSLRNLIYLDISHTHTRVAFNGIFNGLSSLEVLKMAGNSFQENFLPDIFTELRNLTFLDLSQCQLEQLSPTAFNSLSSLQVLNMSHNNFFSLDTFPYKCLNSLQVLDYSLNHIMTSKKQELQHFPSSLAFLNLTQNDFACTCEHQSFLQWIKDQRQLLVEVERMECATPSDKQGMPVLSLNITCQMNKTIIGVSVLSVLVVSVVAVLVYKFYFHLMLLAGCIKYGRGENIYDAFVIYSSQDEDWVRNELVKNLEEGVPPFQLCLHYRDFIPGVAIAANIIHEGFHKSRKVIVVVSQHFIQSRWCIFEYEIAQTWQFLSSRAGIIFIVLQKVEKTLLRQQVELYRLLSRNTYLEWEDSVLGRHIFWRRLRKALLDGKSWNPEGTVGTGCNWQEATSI
Target sequence (Q99836 whole entry, looked up): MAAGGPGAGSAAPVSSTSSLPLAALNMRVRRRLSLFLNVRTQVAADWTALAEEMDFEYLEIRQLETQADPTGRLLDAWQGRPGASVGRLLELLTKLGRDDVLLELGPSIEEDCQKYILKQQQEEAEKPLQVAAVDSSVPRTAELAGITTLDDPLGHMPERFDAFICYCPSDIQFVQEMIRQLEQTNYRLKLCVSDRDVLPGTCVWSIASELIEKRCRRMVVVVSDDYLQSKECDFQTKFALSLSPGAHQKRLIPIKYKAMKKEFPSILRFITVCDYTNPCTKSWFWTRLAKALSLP
TLR9-MyD88 block: blocks human TLR9 binding to MyD88 | actives 0.21% (n = 340,000) | inhibition, % at 4.98 µM | Q9NR96+Q99836 | CHO BLA complementation TLR9-MyD88, CCF4 FRET ratio;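 active means inhibition above the mean over all tested compounds plus 3 SD, cut at about 21% in these data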
Numbers stand for hits; 0 = inactive; - = no result given; + = active, no number. In the library only some 1.8% were active in any assay of this set; here they are far more common.

SMILES	NOD2 RIPK2 PPI	m5-HT2A agonist	LANA-H2A inh	Rtt109 Vps75	TLR4-MyD88 BLA	TLR9-MyD88 block
CCOC(=O)c1c(CSC(=N)N)n(C)c2cc(Br)c(OC(C)=O)cc12	0	0	0	85.4	-	0
O=S(=O)(NC1=NCCCCC1)c1ccc(Cl)cc1	0	0	+	0	0	0
Cc1cc(C(=O)CN2C(=O)NC3(CCCCC3C)C2=O)c(C)n1Cc1cccs1 (stereo unspecified)	0	0	0	0	0	0
CN(C)C(=O)CNc1ccn2nc(-c3cccc(Cl)c3)cc2n1	0	0	-	-	-	-
CC#CCN(CC#CC)S(=O)(=O)c1ccc(-n2cnnn2)c(OC)c1	0	0	0	54	0	0
CN(CC(=O)Nc1ccc(Cl)c(Cl)c1)C(=O)c1cccc2cccnc12	0	0	69.8	0	-	0
COc1ccc(CCN2CCCC(CN(C)C(=O)c3ccoc3)C2)cc1 (stereo unspecified)	0	0	15.4	0	-	0
O=C(CCc1nc(-c2ccccc2)no1)NCc1ccccc1CN1CCOCC1	0	0	26	0	-	0
O=C(CN1CCN(c2ccccc2F)CC1)NCc1ccccc1	0	0	33	0	-	0
COc1ccc(OC)c(-n2c(Cn3c(-c4ccccn4)nc4ccccc43)n[nH]c2=S)c1	0	0	14.3	0	0	0
COc1cc(C(=O)Nc2ccc3nc(N4CCOCC4)sc3c2)cc(OC)c1OC	0	0	37	0	-	0
Cc1cccc(Cn2c(N(C)CCO)nc3c2c(=O)[nH]c(=O)n3C)c1	0	0	14	0	0	0
O=C(Cc1ccccc1)N1CCN(c2ncccn2)CC1	0	0	0	0	0	0
Cc1ccc2nc(N(CCCN(C)C)C(=O)c3sc4ccccc4c3Cl)sc2c1	0	0	0	55	0	0
O=C(CNC(=O)N1CC(=O)Nc2ccccc21)NCCc1ccc(Cl)cc1	0	0	16.7	0	-	0
CCOC(=O)N1CCC(N2CCCC(C(=O)c3cc(C)c(OC)c(C)c3)C2)CC1 (stereo unspecified)	0	0	0	0	0	0
Oc1ccccc1Nc1ccccn1	0	0	0	0	-	0
CC(Sc1ccsc1[N+](=O)[O-])C(=O)NCc1ccccc1 (stereo unspecified)	-	-	22	-	0	-
Cc1ccc(N2C(=O)c3cccc4c(C(=O)O)ccc(c34)C2=O)cc1	-	-	0	-	0	-
O=C(Cn1c2ccccc2c(=O)c2ccccc21)N/N=C/c1ccc(N2CCCC2)c([N+](=O)[O-])c1	0	0	+	0	0	0
COc1cccc(C(=O)NCCN2CCC(n3c(=O)[nH]c4ccccc43)CC2)c1	0	0	-	-	-	-
CN(C)CCNC(=O)C(=O)Nc1cc2c3c(c1)CCC(=O)N3CCC2	0	0	0	0	-	0
COC(=O)[C@@]12C[C@@H](CC(=O)N3CCCC3)C(=O)N(Cc3ccccc3)C1=CCC(C)(C)C2	0	0	-	-	-	-
O=C(NC1CCCCC1)N1CCCCCC1	0	0	0	0	0	0
O=C(C/C=N/OCc1ccc(Cl)cc1Cl)c1ccccc1	0	0	0	65	0	0
SMILES	NOD2 RIPK2 PPI	m5-HT2A agonist	LANA-H2A inh	Rtt109 Vps75	TLR4-MyD88 BLA	TLR9-MyD88 block
CCOC(=O)c1c(=O)n(O)c2ccc(OC)cc2[n+]1[O-]	0	0	82	0	0	0
Cc1ccccc1NC(=O)Nc1nc(CN)cs1	0	0	-	-	-	-
Cn1nc(C(C)(C)C)cc1C(=O)N1CCCCC1c1cc(C(=O)Nc2ccccc2)no1 (stereo unspecified)	0	0	-	-	-	-
C[C@H]1COc2cccc(N3CCC[C@H]3CO)c2S(=O)(=O)N1	0	0	-	-	-	-
COC(=O)c1ccccc1NC(=O)NCc1ccncc1	0	0	35	0	0	0
O=C(NCc1ccccc1)c1[nH]c(C(F)(F)F)nc1-c1ccccc1	0	0	-	-	-	-
CN1CCN(/C=N/c2sc3c(c2C#N)CCCCC3)CC1	0	0	0	0	0	0
c1cn2c(NC3CCCCC3)c(-c3ccc(SC4CCCCC4)cc3)nc2cn1	0	0	0	0	-	0
c1ccc(Nc2ccccn2)nc1	0	0	8.3	0	-	0
CC1CCCN(Cc2nc3c(c(=O)n(C)c(=O)n3C)n2CC(N)=O)C1 (stereo unspecified)	0	0	13.5	0	0	0
CC(=O)Nc1ccc(NC(=O)CSCCc2ccccn2)cc1	0	0	0	0	0	0
COc1ccc(OC)c(-c2nn(-c3ccccc3)cc2C(=O)N2CCc3ccccc3C2)c1	0	0	+	0	-	0
CC(C)(C)N(Cc1ccccc1)C(=O)c1ccc(Br)o1	0	0	9.6	0	0	0
Cc1cc2[nH]c3c(c[n+](C)c4ccccc34)c2cc1C	0	0	0	0	0	0
COc1cccc(-c2cc3c(c4c2ccn4C)C2CCC3C2)c1 (stereo unspecified)	0	0	-	-	-	-
CC[C@@]1(C(=O)OC)N[C@H](CN(C)C(=O)Nc2ccc(F)cc2)[C@@H]2C(=O)N(Cc3ccccc3)C(=O)[C@@H]21	0	0	-	0	-	0
COC(=O)c1cccc(CC2(C)C(=O)Nc3ccc(OC(F)(F)F)cc32)c1 (stereo unspecified)	0	0	-	-	-	-
C[C@H](NC(=O)c1ccco1)C(=O)Nc1ccc(S(=O)(=O)N2CCCC2)cc1	0	0	0	55	0	0
COc1ccc(CCNC(=O)CC2C(=O)NCCN2CC(C)(C)C)cc1 (stereo unspecified)	0	0	0	0	0	0
COc1cccc(CNC(=O)c2cccc(S(=O)(=O)N3CCN(c4ccc(F)cc4)CC3)c2)c1	0	0	22	0	-	0
O=C(CNC(=O)c1cccc(F)c1)N/N=C/c1ccc([N+](=O)[O-])s1	0	0	14.1	0	0	0
COc1ccc(C(=O)Nc2nc3ccccc3c(=O)[nH]2)cc1	0	0	40	0	0	0
COc1ccc(NC(=O)CNS(=O)(=O)c2cccs2)c(OC)c1	0	0	0	63	0	0
O=C(Cc1ccccc1)NNC1CC(=O)N(c2ccccc2)C1=O (stereo unspecified)	0	0	0	0	0	0
O=C(NN1C(=O)/C(=C/C=C/c2ccco2)SC1=S)c1ccccc1O	0	0	0	70	-	0
COC(=O)c1c(NC(=O)C(=O)N2CCOCC2)sc2c1CCC2	0	0	13.3	0	-	0
CC1(C(=O)Nc2ccc3ccccc3c2)CCC(=O)N1CCc1c[nH]c2ccccc12 (stereo unspecified)	0	0	-	-	-	-
C=CCn1c(SCC(=O)NCC2CCCO2)nc2scc(-c3ccc(OC)cc3)c2c1=O (stereo unspecified)	0	0	0	0	-	0
COc1ccc(C(=O)O)cc1S(=O)(=O)Nc1cccc(C(F)(F)F)c1	0	0	0	0	0	0
